The values below come from PMC4552634, “A New Set of Chemical Starting Points with Plasmodium falciparum Transmission-Blocking Potential for Antimalarial Drug Discovery” (PLoS ONE, 2015).

The test system of the experiment is P. falciparum stage V gametocytes. Also on record: BacTiter-Glo ATP luminescence viability of purified stage V gametocytes in 384-well plates, per cent inhibition versus DMSO. Particulars: 48 h, 5 µM, inhibitor.

Like-named read-outs stand apart in the source and are kept apart here. The campaign covered roughly 13,000 compounds. About 3,200 (25%) showed an effect of 50% or more. The list shows a part of the results.

As for `Nc1ccc(-c2ccc3ccnc(N)c3c2)cc1` [TCMDC-136763], the “% Inhibition” value was -16.03%. Still for that read-out and setting: to `O=C(/C=C/c1ccc(Cl)c(Cl)c1)NC1CCC(CN2CCC(c3nc4ncccc4[nH]3)CC2)CC1` (stereo not drawn) [TCMDC-140264] belongs 5.039%. On the same count and under the same terms, to `Cc1cccc2nc(-c3cccc(-c4cccc(CNCCc5ccncc5)c4)c3)[nH]c12.O=C(O)C(F)(F)F` [TCMDC-132844] belongs 3.347%; to `CCN(CC)S(=O)(=O)c1ccc(C=CC(=O)Nc2cc(Cl)ccc2N2CCOCC2)cc1` [TCMDC-125117], 28.22%; to `Cc1[nH]c(C)c(-c2ccc(OCc3ccccc3)cc2)c(=O)c1Br` [TCMDC-138901], 61.61%. The same measure, in the same setting: for `Cc1cc(N2CCCC2=O)ccc1-c1ccc(C(=O)N2CCC(Oc3cccc(Cl)c3)CC2)cc1` [TCMDC-136525] the value was -32.31%.

Regarding `COc1ccc(CNC(=O)c2cnc3cc(-c4c(C)noc4C)ccc3c2Nc2ccccc2C(C)(C)C)cc1.Cl` [TCMDC-136367], the “% Inhibition” value is -23.94%. As to `O=c1cc(NCCCNCc2ccc(Cl)c(Cl)c2)[nH]c2ccc(C(F)(F)F)cc12` [TCMDC-139407], the “% Inhibition” value is given as 4.234%. The same measure, in the same setting: for `COc1cc(Cc2cnc(N)nc2N)cc(OCCCCc2nn[nH]n2)c1OC` [TCMDC-138032] the value was 13.98%. In the case of `CCCCCN1CCCC1CNS(=O)(=O)c1cccc(C(=O)Nc2cccc(C#N)c2)c1` (stereo not drawn) [TCMDC-133690], the “% Inhibition” value is -52.73%. Take `CCn1c(Sc2ccc([N+](=O)[O-])c(C#N)c2)nnc1-c1cccc(Cl)c1` [TCMDC-135234]: the “% Inhibition” value was 107.6%. With `Cc1[nH]c(C)c([N+](=O)[O-])c(=O)c1-c1ccc(Oc2ccccc2)cc1` [TCMDC-135779], the “% Inhibition” value is 22.46%. As to `CC(C)CCNC(=O)[C@@H]1[C@H]2C(=O)N(C3CCCCC3)C(=O)[C@H]2[C@H]2C=C[C@@H]3C(c4ccc(C(C)(C)C)cc4)=NO[C@@H]3N21` [TCMDC-139763], the “% Inhibition” value is on record as -31.5%. Regarding `O=C1c2ccccc2C(=O)N1c1ccc(S(=O)(=O)N2CCOCC2)cc1` [TCMDC-125740], the “% Inhibition” value is listed as 8.047%.

Consider `COc1ccc(CCNc2nc(N)c3cc(OC)c(OC)cc3n2)cc1.Cl` [TCMDC-131888], for which the “% Inhibition” value came to 1.23%.

As to `CS(=O)(=O)CCNC(=O)c1ccc(-c2cc3c(Nc4ccc5c(cnn5Cc5ccccc5)c4)ncnc3cn2)o1` [TCMDC-138125], the “% Inhibition” value is reported as 1.646%. The same measure, in the same setting: for `CC(=O)N(Cc1ccc(-c2ccc(CNCCc3ccccc3)cc2)cc1)C1CCN(Cc2ccccc2)CC1` [TCMDC-140530] the value was 41.5%. For `Cc1cc(=O)c(-c2ccc(Oc3cccc(C(F)(F)F)c3)cc2)c(C)[nH]1` [TCMDC-133308], under “% Inhibition”, the “% Inhibition” value is listed as 48.03%. Take `CN(C)c1ccc(C(c2ccc(N(C)C)cc2)c2cc([N+](=O)[O-])ccc2Cl)cc1` [TCMDC-124088]: the “% Inhibition” value is on record as -4.747%. The same measure, in the same setting: for `O=c1cc(NCCCNCc2sc(Br)nc2Br)[nH]c2ccccc12` [TCMDC-140422] the value was -16.17%; for `CC[C@H](C)CNC(=O)c1cccc(-c2ccc(CN3CCC(N4CCCC4)CC3)cc2)n1` [TCMDC-134249], 57.67%.

Take `O=C(/C=C/c1cccc(Cl)c1)NC1CCC(CN2CCC(c3c[nH]c4ccccc34)CC2)CC1` (stereo not drawn) [TCMDC-139700]: the “% Inhibition” value (% Inhibition) came out at 105.2%. Regarding `Cc1sc2cc(Cl)cc(Cl)c2c1S(=O)(=O)Nc1ccc2nccc(N3CCNCC3)c2c1` [TCMDC-139444], the “% Inhibition” value was 54.96%. Still for that read-out and setting: to `O=C(NC1CC1)c1ccc2cc(C(=O)N3Cc4ccccc4C(c4ccccc4)C3)ccc2c1` (stereo not drawn) [TCMDC-131863] belongs 5.684%. Still for that read-out and setting: for `CCCCc1ccc(Cc2cnc3nc(N)nc(N)c3c2C)cc1` [TCMDC-138045] the value was -16.41%; for `CCOc1cc(C)ccc1C1CCN(CCCCNC(=O)c2ccc(-c3ccc(C(F)(F)F)cn3)cc2)CC1` [TCMDC-138535], 16.24%; for `CC(ON1C(N)=NC(N)=NC1(C)C)c1ccccc1` (stereo not drawn) [TCMDC-131596], 28.25%. For `O=C(/C=C/c1cccc(Cl)c1)NC1CCC(CN2CCC(c3c[nH]c4ccccc34)CC2)CC1` (stereo not drawn) [TCMDC-139715], for the setting “% Inhibition”, the “% Inhibition” value is listed as 101.4%. As to `COc1ccc2nc(C)cc(NN=Cc3ccccc3)c2c1` [TCMDC-123830], the “% Inhibition” value is 2.081%. As to `CCCCCCCCn1ccc(=N)cc1` [TCMDC-125630], the “% Inhibition” value is reported as 13.04%. As for `Cc1cccc2[nH]c(-c3ccc(-c4cccc(NC(=O)Cc5cnc[nH]5)c4)cc3)nc12` [TCMDC-136942], the “% Inhibition” value worked out at 73.44%. As to `Cc1[nH]c(C)c(-c2ccc(-c3ccccc3F)nc2)c(=O)c1Cl` [TCMDC-135927], the “% Inhibition” value was determined as 68.96%. Still for that read-out and setting: for `FC(F)(F)c1ccc(COc2cc(Cl)ccc2Cn2ccnc2)cc1` [TCMDC-137640] the value was -9.557%. Take `COc1ccc(Nc2ccnc3cc(Cl)ccc23)cc1OC` [TCMDC-124814]: the “% Inhibition” value is -70.18%. Same read-out and setting: for `CCNc1cc(C(=O)N[C@@H](Cc2ccco2)[C@H](O)CNC2CCCCC2)cc(N2CCCCS2(=O)=O)c1` [TCMDC-135304] the value was 34.63%; for `Cc1cccc(Nc2nccc(NCC(O)c3cccc(C(F)(F)F)c3)n2)c1` (stereo not drawn) [TCMDC-136582], 10%; for `O=C(Nc1ccc(Cl)cc1)c1cc(Cl)ccc1NC(=O)C1CCc2ccccc2O1` (stereo not drawn) [TCMDC-136640], -15.02%.

As to `Oc1ccc(CCNc2nc(NCc3ccccc3Oc3ccc(C(F)(F)F)cc3)nc(N3CCNCC3)n2)cc1` [TCMDC-134133], the “% Inhibition” value stood at -9.208%.

Take `O=C(Cc1cnc[nH]1)Nc1cccc(-c2cccc(-c3nc4ccc(C(F)(F)F)cc4[nH]3)c2)c1` [TCMDC-136948]: the “% Inhibition” value is reported as -28.45%. Turning to `CN=C(N)c1ccc(NC(=O)C=Cc2ccc(C(=O)Nc3ccc(C(N)=NC)cc3)cc2)cc1` [TCMDC-137193], the “% Inhibition” value was found to be 77.71%. On the same count and under the same terms, to `COc1cc(-c2cc3cc(Cl)c(Cl)cc3[nH]2)ccc1C(=O)NC1CCN(Cc2ccccc2)CC1` [TCMDC-141288] belongs -32.17%; to `Cc1ccc(CNC(=O)c2cc3c(=O)n4cccc(C)c4nc3n(CCN3CCOCC3)c2=N)cc1` [TCMDC-125405], 11.13%. With `Cc1cc(=O)c(-c2ccc(Oc3cccc(C(F)(F)F)c3)cc2)c(C)[nH]1` [TCMDC-137536], the “% Inhibition” value (% Inhibition) stood at 72.24%. `O=C(Nc1ccc(-c2cccc(-c3nc4ccc(C(F)(F)F)cc4[nH]3)c2)cc1)c1ccncc1` [TCMDC-136964]: the “% Inhibition” value was determined as -22.85%. Take `CCCC(=O)Nc1ccc(OCCN(Cc2ccccc2OC(F)(F)F)c2ccc(C(F)(F)F)c(C#N)c2)cc1` [TCMDC-132791]: the “% Inhibition” value worked out at 22.95%.
